Screens (PubChem BioAssay)
LASV entry inh – qHTS for Inhibitors of binding or entry into cells for Lassa Virus; Potency, µM (highest dose often 37.9 µM), most hits filed as inhibitors; actives 1.2% (n = 300,000); Lassa virus pseudotype entry inhibition, cell reporter; calls by dose curve; tested in HEK293 cells; also: nearly all actives have a fitted effect of over 50% in size
MARV entry inh – qHTS for inhibitors of binding or entry into cells for Marburg Virus; Marburg virus pseudotyped entry inhibition, cell reporter; Potency, µM (highest dose often 37.8 µM), actives largely listed as inhibitors; actives 1.8% (n = 300,000); AID 540276, 2011; calls by dose curve; tested in HEK293 cells
VACV Venus inh – qHTS for Stage-Specific Inhibitors of Vaccinia Orthopoxvirus: Venus Reporter Primary qHTS | Vaccinia virus Venus reporter expression, fluorescence | Potency, µM (titrated, usually from 36.5 µM), most hits filed as inhibitors | actives 0.46% (n = 330,000) | AID 720580, 2013; calls by dose curve; tested in A549 cells; also: nearly all actives have a fitted effect of over 30% in size
HCV inhibitor – qHTS Assay for Inhibitors of Hepatitis C Virus (HCV). Huh7.5.1 HCVcc-Cre infection, luciferase reporter, 44 h. Potency, µM (series often up to 41.8 µM), actives largely listed as inhibitors. actives 3.4% (n = 340,000). AID 651820, 2012; active = well fitted inhibition curve with a large enough effect; inconclusive = small, poorly fitted or top-dose-only effect, or another doubt; inactive = no such curve, though single readings can be large or run the other way
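Infectious HCVcc-Cre (~0.5 moi) was added to cells just after compound, with cells seeded 4 h earlier at 1,000 per well. Luciferase activity after 44 h culture reported infection; substrate was incubated 15 min at room temperature before reading.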
HCMV antiviral – qHTS Assay for inhibitors of the human cytomegalovirus (HCMV); HFF cells, HCMV-luciferase reporter, 72 h; stronger effect = lower value; activity change, negative = inhibition, % at 57.5 µM; actives 4.5% (n = 410,000); AID 1259415, 2018; in the data active = activity change below about -60%; inconclusive = no clear call, values can overlap the other calls; inactive = above about -39%
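Compounds were evaluated in HFFs infected with an HCMV luciferase reporter virus (MOI 1 PFU/cell). Luciferase in lysates collected 72 h post infection served as the replication measure.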
VACV mCherry inh – qHTS for Stage-Specific Inhibitors of Vaccinia Orthopoxvirus: mCherry Reporter Primary qHTS; Vaccinia virus mCherry reporter infection, fluorescence; actives 0.63% (n = 310,000); AID 720579, 2013; Potency, µM (highest dose often 36.5 µM), usual class: inhibitors; calls by dose curve; tested in A549 cells; also: nearly all actives have a fitted effect of over 35% in size
A number is an active result; – = inactive; ? = inconclusive; · = no result shown; [ ] = dose if it differs, or a comment. Shown are actives, neighbours in structure and some others; about 7.8% of the full set was active somewhere.

SMILES	LASV entry inh	MARV entry inh	VACV Venus inh	HCV inhibitor	HCMV antiviral	VACV mCherry inh
O=C(Cn1c(=O)n(-c2ccccc2)c(=O)c2sc3ccccc3c21)N1CCCC1	–	–	–	·	–	–
COc1cc(OC)c(NC(=O)CCS(=O)(=O)c2ccc3c(c2)oc(=O)n3C)cc1Cl	–	·	–	·	–	–
O=C(Nc1ccccc1)NN(C(=O)CCl)c1ccccc1	?	?	?	?	-102	?
CCCCc1c(CCC)c(=N)c2ccccc2n1C	?	?	–	?	-98	–
Cc1cccc(C(=O)N2CCCC(c3nc(-c4ccc(F)cc4)no3)C2)c1 (stereo not drawn)	–	–	–	13µM	–	–
Cc1ccc(NC(=O)COC(=O)C2=COCCO2)c([N+](=O)[O-])c1	–	–	–	–	–	–
Cc1cccc(OCC(=O)Nc2ccc3c(c2)nc(CCN2CCC(C)CC2)n3C)c1	·	·	·	?	-69	·
CCn1c(=O)c2cc(C(=O)NCCN(C)C)sc2c2ccccc21	?	7.1µM	?	10µM	–	–
Cc1ccc(-n2nnnc2CNC(=O)C(C)C)cc1C	–	·	–	·	–	–
C=CCNC(=S)Nc1ccc(Cl)cc1	–	–	–	–	–	–
COc1ccc(S(=O)(=O)N(CC(=O)Nc2ccc(OC)cc2OC)c2ccc(Cl)cc2)cc1	?	?	–	·	–	–
O=C1c2cccc(OCC(=O)N3CCCc4ccccc43)c2CCN1Cc1ccc(F)cc1	?	?	–	?	–	–
CCOC(=O)N1CCN(Cc2nc3cc(NC(=O)CC)ccc3n2C(C)C)CC1	–	–	–[7.34 µM]	·	–	–[7.34 µM]
CCOC(=O)c1cc(C)n(CC2CCC(C(=O)Nc3ccc(OCC)cc3)CC2)c1C (stereo not drawn)	–	·	–	·	-61	–
CCOC(=O)c1cc2c(=O)n3ccccc3nc2n(C(C)C)c1=NC(=O)C(C)(C)Oc1ccc(Cl)cc1	–	–	?	·	–	–
O=[N+]([O-])c1ccc(SCc2ccco2)cc1N1CCOCC1	–	–	–	–	–	–
C=CC[n+]1c(-c2ccc(C)cc2)csc1Nc1c(C)n(C)n(-c2ccccc2)c1=O	?	?	–	–	?	–
COc1ccc(NC(=O)c2cc(C3CC3)nc3c2cnn3C(C)C)cc1OC	·	·	·	10µM	?	·
Nn1cnnc1N/N=C/c1cc(Br)cc(Br)c1O	?	?	?	?	?	8.9µM
CCOC(=O)C1CCN(C(=O)c2nn(-c3ccc(OC)c(Cl)c3)c(=O)c3c2c2ccccc2n3C)CC1	?	–	–	·	–	–
O=C(Cc1ccc(Cl)cc1)Nc1ccc2oc(-c3ccc(F)cc3)nc2c1	–	·	–	·	–	–
C[C@@H]1CCCCO[C@@H](CN(C)Cc2ccc3c(c2)OCO3)[C@@H](C)CN([C@H](C)CO)C(=O)c2cc(NS(=O)(=O)c3ccccc3)ccc2O1	·	·	?	·	-69	–
Clc1ccc(CNc2ccc(N3CCN(Cc4ccccc4)CC3)cc2)cc1	?	?	–	10µM	–	–
O=C(CSc1ccc(Cl)cc1)Nc1ccccc1N1CCN(C(=O)c2ccccc2)CC1	15.8µM	?	?	–	–	·
CC[N+]1(CC(=O)c2ccc(I)cc2)CCCCC1	·	·	–	·	·	–
SMILES	LASV entry inh	MARV entry inh	VACV Venus inh	HCV inhibitor	HCMV antiviral	VACV mCherry inh
Cc1onc(-c2c(Cl)cccc2Cl)c1C(=O)NC1C(=O)N2C1SC(C)(C)C2C(=O)O (stereo not drawn)	–	–	–	–	–	–
Cc1ccc(-n2cnnn2)cc1S(N)(=O)=O	?	·	–	·	–	–
O=C(NCc1ccc(Cl)cc1)c1ccc2c(Cl)c3c(nc2c1)CCCC3	–	–	–	·	–	–
COc1ccc(NC(=O)Cn2c(=O)n(Cc3ccccc3)c(=O)c3sc4ccccc4c32)cc1	–	–	–	·	–	–
Cc1c(Cl)cccc1-n1ncc(C(=O)N2CCN(C)CC2)c1C1CCN(C(=O)OC(C)(C)C)CC1	?	·	–	·	–	–
O=C(CCc1nc(-c2ccccc2F)no1)Nc1cccc(C(F)(F)F)c1	–	–	–	·	–	–
O=C1C(=O)c2cccnc2-c2ncccc21	·	·	14.1µM	·	-99.1	6.31µM
COc1cc(NC(=O)Cn2nc(C(F)(F)F)c(Br)c2C)cc([N+](=O)[O-])c1	–	?	?	–	-96	–
O=C(NNc1nc2ccc(F)cc2s1)c1cccc(F)c1	?	11.2µM	–	?	-81.4	?
N#Cc1c(/N=C/c2cccs2)sc2c1CCCCC2	?	?	–	10µM	–	–
Cc1cc(C)nc(-c2cccc3c2OC(CNC(=O)C2CCOC2)C3)n1 (stereo not drawn)	·	·	–	·	·	–
Cc1ccc(NC(=O)CSc2nc(-c3cccs3)cc(C(F)(F)F)n2)cc1C	?	?	–	·	–	–
CCN(C(=O)CN1C(=O)NC2(CCCc3ccccc32)C1=O)c1ccc(F)cc1 (stereo not drawn)	·	·	·	–	–	·
Oc1ccc2ccccc2c1C=Nc1ccccc1Br	·	·	·	–	–	·
COc1ccccc1NCC(O)COc1ccc(C(C)(C)C)cc1 (stereo not drawn)	–	?	–	?	–	–
CC1CC(C)CN(c2ccc(-n3cnnn3)cc2[N+](=O)[O-])C1 (stereo not drawn)	–	?	–	–	–	–
CCN(CC)CCC(O)(c1ccccc1)C1CCCCC1 (stereo not drawn)	·	·	·	–	–	·
Cc1cccc(N2CCN(C(=S)c3ccccc3)CC2)c1	–	?	–	–	–	–
CCCNC(=O)c1cc2c(c(-c3cccc(-c4cc5ccccc5o4)c3)n1)[C@H](CCO)N(C(=O)NC(C)C)C2	·	·	?	·	-88	?
CCOC(=O)N1CCN(Cc2ccc3c(c2)CN(C(=O)c2cc(-c4ccccc4)on2)CCO3)CC1	·	·	–	·	·	–
COc1ccccc1C(=O)Nc1c(C(=O)N(C)c2ccccc2)sc2nc(C)cc(C)c12	–	–	–	·	–	–
C#CCOCCOCCOCCNc1nc(N2CCN(C(=O)CCCCCCCCCCNC(=O)[C@H](CO)n3cc(CCCSC)nn3)CC2)nc(N2CCN(C(=O)CCCCCCCCCCNC(=O)[C@H](CCCN=C(N)N)n3cc(C[C@@H](C)CC)nn3)CC2)n1	·	·	11µM	?	·	–
CCOC(=O)c1ccc2c(c1)nc(C1CCN(S(=O)(=O)c3cccs3)CC1)n2CC	?	?	–	6.3µM	?	?
COc1cc(CN(C)CC2CCCN(CCc3ccc(F)cc3)C2)c(Cl)cc1O (stereo not drawn)	·	·	·	?	–	·
COc1cccc(Nc2sc(C(=O)c3ccc(F)cc3)c(N)c2C(=O)NCc2ccc(C)cc2)c1	?	·	–[7.34 µM]	·	-62.3	–[7.34 µM]
CNS(=O)(=O)c1cccc(C(=O)OCC(=O)Nc2ccc(-c3nc4ccc(C)cc4s3)cc2)c1	?	?	–	–	·	–
COc1cc2c(NC3CCN(C)CC3)nc(N3CCCCC3)nc2cc1OCCOCCN(C)C	·	·	13µM	·	·	10µM
N=c1ccn(Cc2ccc(Cl)cc2Cl)cc1	?	–	?	2.82µM	-97.1	·
CN(c1ccc(F)cc1)S(=O)(=O)c1ccc(Cl)c(C(=O)NCC2(N3CCOCC3)CCCCC2)c1	?	?	–	11µM	–	?
CCOc1ccc2[nH]c(=O)c(CN(Cc3nnnn3Cc3ccco3)C3CCCCC3)cc2c1	?	10µM	–	?	–	·
